# Reference: ChEMBL document CHEMBL1961873, “Compounds: GSK PKIS; Assays: Nanosyn kinase panel” (2012)
# What was measured:
# [1] = molecular target: Sphingosine kinase 1 (Homo sapiens) (UniProt Q9NYA1); settings: at 1 µM;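 also: mean SPHK1 inhibition value reported from the GSK PKIS kinase panel screen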
# [2] = molecular target: T1, Sphingosine kinase 2 (Homo sapiens) (UniProt Q9NRA0); settings: at 0.1 µM
# T1 sequence (whole entry): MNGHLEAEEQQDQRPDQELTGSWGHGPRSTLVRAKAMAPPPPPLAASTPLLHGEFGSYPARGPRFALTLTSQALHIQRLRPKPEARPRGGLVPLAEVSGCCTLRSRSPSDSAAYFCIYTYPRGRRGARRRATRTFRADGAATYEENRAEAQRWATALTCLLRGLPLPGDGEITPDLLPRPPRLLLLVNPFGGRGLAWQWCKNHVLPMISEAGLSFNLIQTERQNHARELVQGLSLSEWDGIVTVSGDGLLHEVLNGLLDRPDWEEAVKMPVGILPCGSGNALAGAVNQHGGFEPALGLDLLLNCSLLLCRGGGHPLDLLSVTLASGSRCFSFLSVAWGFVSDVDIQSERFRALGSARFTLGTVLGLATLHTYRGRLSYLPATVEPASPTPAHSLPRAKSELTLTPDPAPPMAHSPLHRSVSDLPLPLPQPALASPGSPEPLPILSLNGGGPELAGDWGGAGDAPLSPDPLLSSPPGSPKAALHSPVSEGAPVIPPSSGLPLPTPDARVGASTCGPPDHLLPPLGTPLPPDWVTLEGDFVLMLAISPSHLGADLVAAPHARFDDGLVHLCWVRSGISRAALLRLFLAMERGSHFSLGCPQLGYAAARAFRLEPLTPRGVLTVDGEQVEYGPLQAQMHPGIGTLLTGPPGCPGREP
# [3] = molecular target: T1, Sphingosine kinase 2 (Homo sapiens); settings: at 1 µM
# [4] = molecular target: Casein kinase II subunit alpha (Homo sapiens) (UniProt P68400); settings: at 0.1 µM
# Sequence of Casein kinase II subunit alpha (Homo sapiens) (P68400 whole entry, looked up): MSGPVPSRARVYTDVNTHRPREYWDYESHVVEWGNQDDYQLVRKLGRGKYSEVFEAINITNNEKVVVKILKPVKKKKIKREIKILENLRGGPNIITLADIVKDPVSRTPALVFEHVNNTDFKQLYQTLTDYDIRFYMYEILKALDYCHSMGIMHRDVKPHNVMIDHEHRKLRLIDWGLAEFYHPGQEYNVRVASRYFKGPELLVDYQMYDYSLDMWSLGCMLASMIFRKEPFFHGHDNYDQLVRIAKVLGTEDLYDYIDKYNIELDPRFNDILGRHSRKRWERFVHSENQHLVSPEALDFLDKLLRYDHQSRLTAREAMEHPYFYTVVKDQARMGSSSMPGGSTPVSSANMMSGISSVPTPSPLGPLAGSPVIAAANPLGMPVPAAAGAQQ
# [5] = molecular target: Casein kinase II subunit alpha (Homo sapiens) (UniProt P68400); settings: at 1 µM
# [6] = molecular target: T2, Inhibitor of nuclear factor kappa-B kinase subunit alpha (Homo sapiens) (UniProt O15111); settings: at 0.1 µM
# T2 sequence (whole entry): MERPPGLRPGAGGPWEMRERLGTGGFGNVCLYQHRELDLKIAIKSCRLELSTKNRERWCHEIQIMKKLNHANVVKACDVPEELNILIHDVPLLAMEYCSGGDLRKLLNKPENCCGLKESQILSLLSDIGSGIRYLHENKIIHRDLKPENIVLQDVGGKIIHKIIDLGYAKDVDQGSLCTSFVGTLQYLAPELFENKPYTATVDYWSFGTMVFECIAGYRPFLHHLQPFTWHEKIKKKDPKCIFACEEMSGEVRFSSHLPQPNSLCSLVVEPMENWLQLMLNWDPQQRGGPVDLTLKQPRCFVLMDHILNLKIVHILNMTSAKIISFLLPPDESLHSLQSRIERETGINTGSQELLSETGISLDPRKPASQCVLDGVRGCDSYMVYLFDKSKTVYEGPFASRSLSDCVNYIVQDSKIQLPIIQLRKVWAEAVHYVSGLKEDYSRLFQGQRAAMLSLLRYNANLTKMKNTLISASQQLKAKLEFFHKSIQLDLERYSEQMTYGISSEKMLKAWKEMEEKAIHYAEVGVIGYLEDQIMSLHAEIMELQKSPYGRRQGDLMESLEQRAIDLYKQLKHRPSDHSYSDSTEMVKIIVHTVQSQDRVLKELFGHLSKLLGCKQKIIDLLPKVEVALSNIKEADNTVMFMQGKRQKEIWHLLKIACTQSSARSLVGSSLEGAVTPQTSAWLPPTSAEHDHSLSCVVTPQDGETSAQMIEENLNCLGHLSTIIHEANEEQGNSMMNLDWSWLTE
# [7] = molecular target: T2, Inhibitor of nuclear factor kappa-B kinase subunit alpha (Homo sapiens); settings: at 1 µM
# [8] = molecular target: T3, Inhibitor of nuclear factor kappa-B kinase subunit beta (Homo sapiens) (UniProt O14920); settings: at 0.1 µM
# T3 sequence (whole entry): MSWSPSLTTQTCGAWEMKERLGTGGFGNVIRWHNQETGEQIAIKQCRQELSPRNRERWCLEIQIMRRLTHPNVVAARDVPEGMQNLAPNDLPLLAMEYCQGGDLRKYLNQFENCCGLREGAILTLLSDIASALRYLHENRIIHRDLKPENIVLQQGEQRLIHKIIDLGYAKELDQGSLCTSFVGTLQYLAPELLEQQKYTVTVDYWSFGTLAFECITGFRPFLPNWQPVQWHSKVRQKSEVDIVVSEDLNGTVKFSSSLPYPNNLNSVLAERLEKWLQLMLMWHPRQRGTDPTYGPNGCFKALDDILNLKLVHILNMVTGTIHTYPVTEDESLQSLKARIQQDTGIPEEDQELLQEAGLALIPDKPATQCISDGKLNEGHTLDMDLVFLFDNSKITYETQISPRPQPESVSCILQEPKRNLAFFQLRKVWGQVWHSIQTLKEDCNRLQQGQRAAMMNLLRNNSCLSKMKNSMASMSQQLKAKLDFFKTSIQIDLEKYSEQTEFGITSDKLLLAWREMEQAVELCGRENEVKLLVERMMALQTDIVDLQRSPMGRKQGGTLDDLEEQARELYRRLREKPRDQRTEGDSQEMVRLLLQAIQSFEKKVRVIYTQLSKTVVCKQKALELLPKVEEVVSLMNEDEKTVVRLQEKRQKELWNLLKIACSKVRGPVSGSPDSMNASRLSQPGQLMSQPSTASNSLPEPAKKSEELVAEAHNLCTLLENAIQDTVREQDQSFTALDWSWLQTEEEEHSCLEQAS
# [9] = molecular target: T3, Inhibitor of nuclear factor kappa-B kinase subunit beta (Homo sapiens); settings: at 1 µM
# [10] = molecular target: T4, Inhibitor of nuclear factor kappa-B kinase subunit epsilon (Homo sapiens) (UniProt Q14164); settings: at 0.1 µM
# T4 sequence (whole entry): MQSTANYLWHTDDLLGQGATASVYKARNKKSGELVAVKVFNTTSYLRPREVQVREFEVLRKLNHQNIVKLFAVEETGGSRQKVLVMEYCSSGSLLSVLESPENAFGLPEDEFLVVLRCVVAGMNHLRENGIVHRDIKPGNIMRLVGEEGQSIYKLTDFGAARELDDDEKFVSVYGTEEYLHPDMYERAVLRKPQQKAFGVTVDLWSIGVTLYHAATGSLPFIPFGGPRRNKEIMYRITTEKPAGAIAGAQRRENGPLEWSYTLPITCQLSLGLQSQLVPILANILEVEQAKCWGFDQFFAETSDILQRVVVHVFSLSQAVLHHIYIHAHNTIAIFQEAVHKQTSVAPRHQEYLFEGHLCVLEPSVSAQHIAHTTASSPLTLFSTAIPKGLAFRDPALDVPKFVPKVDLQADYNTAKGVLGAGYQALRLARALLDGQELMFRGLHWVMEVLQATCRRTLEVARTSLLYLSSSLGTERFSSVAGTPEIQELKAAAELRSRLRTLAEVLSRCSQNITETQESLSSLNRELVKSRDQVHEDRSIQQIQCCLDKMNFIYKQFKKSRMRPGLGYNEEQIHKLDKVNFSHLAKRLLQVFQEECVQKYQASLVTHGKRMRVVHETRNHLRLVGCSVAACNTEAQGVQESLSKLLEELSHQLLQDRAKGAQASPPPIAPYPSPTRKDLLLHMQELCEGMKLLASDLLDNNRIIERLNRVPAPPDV
# [11] = molecular target: T4, Inhibitor of nuclear factor kappa-B kinase subunit epsilon (Homo sapiens); settings: at 1 µM
# [12] = molecular target: T5, Serine/threonine-protein kinase Nek1 (Homo sapiens) (UniProt Q96PY6); settings: at 0.1 µM
# T5 sequence (whole entry): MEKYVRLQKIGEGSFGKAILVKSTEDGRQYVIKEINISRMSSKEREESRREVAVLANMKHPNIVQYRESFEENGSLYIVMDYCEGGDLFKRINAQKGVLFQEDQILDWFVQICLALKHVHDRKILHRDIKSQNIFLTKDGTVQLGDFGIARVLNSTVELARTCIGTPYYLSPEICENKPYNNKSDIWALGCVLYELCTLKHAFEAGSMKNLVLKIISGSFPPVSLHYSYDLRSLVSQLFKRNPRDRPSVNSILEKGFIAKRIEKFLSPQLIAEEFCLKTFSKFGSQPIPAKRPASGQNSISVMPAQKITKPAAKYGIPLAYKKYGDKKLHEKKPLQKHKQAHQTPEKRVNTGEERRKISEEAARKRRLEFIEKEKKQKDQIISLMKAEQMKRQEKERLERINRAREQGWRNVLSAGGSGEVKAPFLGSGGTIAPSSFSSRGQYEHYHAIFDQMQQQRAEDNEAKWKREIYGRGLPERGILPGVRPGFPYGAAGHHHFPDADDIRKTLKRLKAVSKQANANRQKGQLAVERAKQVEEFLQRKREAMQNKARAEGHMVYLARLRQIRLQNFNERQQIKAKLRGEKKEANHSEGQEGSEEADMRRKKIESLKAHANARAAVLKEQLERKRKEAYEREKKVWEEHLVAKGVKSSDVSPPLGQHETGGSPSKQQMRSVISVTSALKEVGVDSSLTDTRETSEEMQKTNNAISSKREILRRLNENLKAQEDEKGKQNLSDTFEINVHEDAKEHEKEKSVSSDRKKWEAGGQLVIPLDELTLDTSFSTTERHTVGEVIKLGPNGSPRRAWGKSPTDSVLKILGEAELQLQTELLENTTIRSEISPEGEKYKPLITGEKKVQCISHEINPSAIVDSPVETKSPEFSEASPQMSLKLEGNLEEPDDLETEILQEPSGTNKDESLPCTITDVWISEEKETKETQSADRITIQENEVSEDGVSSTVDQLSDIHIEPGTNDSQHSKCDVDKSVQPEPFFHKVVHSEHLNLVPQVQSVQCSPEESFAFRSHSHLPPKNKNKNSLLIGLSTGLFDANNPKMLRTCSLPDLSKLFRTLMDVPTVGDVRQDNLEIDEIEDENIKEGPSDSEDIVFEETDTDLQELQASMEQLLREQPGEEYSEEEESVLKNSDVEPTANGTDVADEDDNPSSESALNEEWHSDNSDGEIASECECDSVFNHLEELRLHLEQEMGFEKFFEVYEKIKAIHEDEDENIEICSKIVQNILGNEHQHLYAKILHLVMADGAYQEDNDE
# [13] = molecular target: T5, Serine/threonine-protein kinase Nek1 (Homo sapiens); settings: at 1 µM
# [14] = molecular target: T6, Serine/threonine-protein kinase Nek2 (Homo sapiens) (UniProt P51955); settings: at 0.1 µM
# T6 sequence (whole entry): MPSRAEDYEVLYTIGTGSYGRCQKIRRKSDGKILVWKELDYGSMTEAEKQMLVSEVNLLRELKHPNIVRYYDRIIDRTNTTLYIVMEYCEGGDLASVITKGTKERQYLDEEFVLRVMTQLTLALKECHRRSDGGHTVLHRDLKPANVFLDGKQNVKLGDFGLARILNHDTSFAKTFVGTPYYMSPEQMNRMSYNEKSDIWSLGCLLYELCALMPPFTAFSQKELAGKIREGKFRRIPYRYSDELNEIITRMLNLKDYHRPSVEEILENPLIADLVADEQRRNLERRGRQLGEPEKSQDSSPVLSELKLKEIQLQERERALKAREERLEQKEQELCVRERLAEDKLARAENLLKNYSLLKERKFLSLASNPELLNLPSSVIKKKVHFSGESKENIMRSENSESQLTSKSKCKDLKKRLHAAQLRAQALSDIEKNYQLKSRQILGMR
# [15] = molecular target: T6, Serine/threonine-protein kinase Nek2 (Homo sapiens); settings: at 1 µM
# [16] = molecular target: Serine/threonine-protein kinase Nek6 (Homo sapiens) (UniProt Q9HC98); settings: at 0.1 µM
# Sequence of Serine/threonine-protein kinase Nek6 (Homo sapiens) (Q9HC98 whole entry): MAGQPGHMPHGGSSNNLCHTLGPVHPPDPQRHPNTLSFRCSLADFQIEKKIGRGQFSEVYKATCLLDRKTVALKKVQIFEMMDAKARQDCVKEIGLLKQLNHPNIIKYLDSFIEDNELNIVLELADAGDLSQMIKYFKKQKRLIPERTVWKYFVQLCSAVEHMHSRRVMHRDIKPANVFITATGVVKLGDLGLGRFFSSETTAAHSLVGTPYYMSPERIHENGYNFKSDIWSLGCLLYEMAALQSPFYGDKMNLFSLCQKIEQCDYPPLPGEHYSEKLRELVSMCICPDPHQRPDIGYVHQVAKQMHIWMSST
# [17] = molecular target: Serine/threonine-protein kinase Nek6 (Homo sapiens) (UniProt Q9HC98); settings: at 1 µM
# [18] = molecular target: Serine/threonine-protein kinase Nek7 (Homo sapiens) (UniProt Q8TDX7); settings: at 0.1 µM
# Sequence of Serine/threonine-protein kinase Nek7 (Homo sapiens) (Q8TDX7 whole entry, looked up): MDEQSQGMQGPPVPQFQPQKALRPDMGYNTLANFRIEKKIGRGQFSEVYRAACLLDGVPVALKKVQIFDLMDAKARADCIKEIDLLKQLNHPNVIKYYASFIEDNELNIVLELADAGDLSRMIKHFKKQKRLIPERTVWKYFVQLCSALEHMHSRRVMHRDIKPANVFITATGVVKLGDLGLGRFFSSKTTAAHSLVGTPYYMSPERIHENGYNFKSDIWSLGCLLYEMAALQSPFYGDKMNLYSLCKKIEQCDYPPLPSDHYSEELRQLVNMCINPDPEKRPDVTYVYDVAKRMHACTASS
# [19] = molecular target: Serine/threonine-protein kinase Nek7 (Homo sapiens) (UniProt Q8TDX7); settings: at 1 µM
# [20] = molecular target: T7, Serine/threonine-protein kinase Nek9 (Homo sapiens) (UniProt Q8TD19); settings: at 0.1 µM;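 also: reported value is the mean percent inhibition of NEK9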
# T7 sequence (whole entry): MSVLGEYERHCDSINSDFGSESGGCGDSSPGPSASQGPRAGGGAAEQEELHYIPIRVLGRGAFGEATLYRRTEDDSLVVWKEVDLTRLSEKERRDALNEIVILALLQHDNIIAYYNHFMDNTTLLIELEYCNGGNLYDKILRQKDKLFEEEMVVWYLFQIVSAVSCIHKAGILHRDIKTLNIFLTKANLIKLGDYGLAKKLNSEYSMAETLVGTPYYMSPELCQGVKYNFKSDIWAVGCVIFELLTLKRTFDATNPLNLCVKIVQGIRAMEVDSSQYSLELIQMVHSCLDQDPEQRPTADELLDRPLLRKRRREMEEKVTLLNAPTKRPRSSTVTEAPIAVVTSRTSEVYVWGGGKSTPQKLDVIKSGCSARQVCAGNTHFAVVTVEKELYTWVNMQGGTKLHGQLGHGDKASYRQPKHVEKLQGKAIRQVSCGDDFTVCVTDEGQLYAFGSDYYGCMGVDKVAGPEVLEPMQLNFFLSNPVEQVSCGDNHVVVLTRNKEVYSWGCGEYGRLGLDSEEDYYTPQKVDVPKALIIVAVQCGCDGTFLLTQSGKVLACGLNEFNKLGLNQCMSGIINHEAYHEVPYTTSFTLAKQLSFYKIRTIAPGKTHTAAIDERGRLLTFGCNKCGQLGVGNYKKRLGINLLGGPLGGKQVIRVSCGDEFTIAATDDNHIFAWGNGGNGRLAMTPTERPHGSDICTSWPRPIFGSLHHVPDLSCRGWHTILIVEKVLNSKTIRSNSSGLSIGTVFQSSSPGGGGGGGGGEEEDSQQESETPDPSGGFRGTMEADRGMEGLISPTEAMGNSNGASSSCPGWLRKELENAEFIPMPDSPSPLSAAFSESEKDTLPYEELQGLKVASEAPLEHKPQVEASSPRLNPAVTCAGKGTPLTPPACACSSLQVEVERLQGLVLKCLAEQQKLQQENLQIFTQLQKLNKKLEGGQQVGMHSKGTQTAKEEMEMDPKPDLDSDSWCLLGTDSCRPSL
# Sequence of Sphingosine kinase 1 (Homo sapiens) (Q9NYA1 whole entry): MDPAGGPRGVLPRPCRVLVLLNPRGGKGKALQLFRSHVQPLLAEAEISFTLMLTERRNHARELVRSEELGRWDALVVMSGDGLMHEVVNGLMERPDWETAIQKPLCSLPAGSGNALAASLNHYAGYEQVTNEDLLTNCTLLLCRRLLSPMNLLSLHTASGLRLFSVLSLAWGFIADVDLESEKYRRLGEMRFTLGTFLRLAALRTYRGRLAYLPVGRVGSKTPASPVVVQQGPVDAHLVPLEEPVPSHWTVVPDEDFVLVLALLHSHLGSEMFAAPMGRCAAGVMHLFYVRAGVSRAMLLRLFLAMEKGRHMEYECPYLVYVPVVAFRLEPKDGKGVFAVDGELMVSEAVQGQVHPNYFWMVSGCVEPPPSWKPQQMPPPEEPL
Structure (SMILES),inhibition [1] [%],inhibition [2] [%],inhibition [3] [%],inhibition [4] [%],inhibition [5] [%],inhibition [6] [%],inhibition [7] [%],inhibition [8] [%],inhibition [9] [%],inhibition [10] [%],inhibition [11] [%],inhibition [12] [%],inhibition [13] [%],inhibition [14] [%],inhibition [15] [%],inhibition [16] [%],inhibition [17] [%],inhibition [18] [%],inhibition [19] [%],inhibition [20] [%]
Cc1ccc2c(-c3ccnc(Nc4cccc(C(F)(F)F)c4)n3)c(-c3ccccc3)nn2n1,-0.04,0,0,1.2,3.98,1.79,5.16,4.63,8.3,7.46,6.22,3.11,2.67,6.28,3.74,6.41,1.67,0.74,5.29,8.93
COc1cc2ncn(-c3cc(OCc4ccccc4S(C)(=O)=O)c(C#N)s3)c2cc1OC,-0.15,0.46,-2.2,2.39,5,6.91,5.75,3.44,1.17,42.5,115,2.58,3,6.68,14.4,3.33,-0.15,4.85,3.13,3.17
